Measured values: the supplement of paper PMC8975748
Counter-ions that a name gives are not always drawn. ± gives the standard deviation of the averaged measurements.

Legend:
[1] = tested on: Saccharomyces cerevisiae BY4741 SeMeCo community; experiment: mean cell size (pixel area) (pixels); higher = larger cells; details: 10 µM; 24 h; SM minimal medium
Procedure, shortened: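 The test system was a fluorescent Saccharomyces cerevisiae BY4741 community with four plasmids, each restoring one auxotrophy and carrying a fluorescent marker. Cells were grown for 24 h in SM medium with drug at a final 10 µM in 384-well plates, then fixed with paraformaldehyde and imaged by automated confocal microscopy for Harmony analysis of mean cell pixel area per well. Values represent the average of 3 replicates. Same SeMeCo high-content imaging drug screen: Selleck FDA-approved drugs at 10 µM, 24 h in SM medium, 384-well plates, 3 replicates.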

[2] = tested on: Saccharomyces cerevisiae BY4741 SeMeCo community; experiment: z-score of prototroph abundance vs DMSO median; higher = larger share of this subpopulation than in DMSO controls; details: 10 µM; 24 h; SM minimal medium; subpopulation (auxotrophy): Prototroph
Procedure, shortened: (§1)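 A community of Saccharomyces cerevisiae BY4741 was built from four plasmids that each restored one auxotrophy and encoded a distinct fluorescent protein. Pre-grown overnight to OD600 1.0 and diluted to 0.3, it was dispensed at 70 µl into 384-well plates acoustically predosed with library drugs for a final 10 µM, and grown 24 h in minimal SM medium. Cells were then paraformaldehyde-fixed and imaged by automated confocal microscopy. Thresholds and autofluorescence correction came from single-auxotroph fluorescent strains, and each subpopulation's abundance was scored as a z-score relative to the vehicle-well median.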

[3] = tested on: Saccharomyces cerevisiae BY4741 SeMeCo community; experiment: z-score of subpopulation abundance vs DMSO median, subpopulation auxotrophic for M; higher = larger share of this subpopulation than in DMSO controls; details: 10 µM; 24 h; SM minimal medium; subpopulation (auxotrophy): M
Procedure, shortened: as §1

[4] = tested on: Saccharomyces cerevisiae BY4741 SeMeCo community; experiment: z-score of subpopulation abundance vs DMSO median, subpopulation auxotrophic for L; higher = larger share of this subpopulation than in DMSO controls; details: 10 µM; 24 h; SM minimal medium; subpopulation (auxotrophy): L
Procedure, shortened: as §1

[5] = tested on: Saccharomyces cerevisiae BY4741 SeMeCo community; experiment: z-score of subpopulation abundance vs DMSO median, subpopulation auxotrophic for U; higher = larger share of this subpopulation than in DMSO controls; details: 10 µM; 24 h; SM minimal medium; subpopulation (auxotrophy): U
Procedure, shortened: as §1

[6] = tested on: Saccharomyces cerevisiae BY4741 SeMeCo community; experiment: z-score of subpopulation abundance vs DMSO median, subpopulation auxotrophic for H; higher = larger share of this subpopulation than in DMSO controls; details: 10 µM; 24 h; SM minimal medium; subpopulation (auxotrophy): H
Procedure, shortened: as §1

[7] = tested on: Saccharomyces cerevisiae BY4741 SeMeCo community; experiment: z-score of subpopulation abundance vs DMSO median, subpopulation auxotrophic for LU; higher = larger share of this subpopulation than in DMSO controls; details: 10 µM; 24 h; SM minimal medium; subpopulation (auxotrophy): LU
Procedure, shortened: as §1

[8] = tested on: Saccharomyces cerevisiae BY4741 SeMeCo community; experiment: z-score of subpopulation abundance vs DMSO median, subpopulation auxotrophic for LM; higher = larger share of this subpopulation than in DMSO controls; details: 10 µM; 24 h; SM minimal medium; subpopulation (auxotrophy): LM
Procedure, shortened: as §1

[9] = tested on: Saccharomyces cerevisiae BY4741 SeMeCo community; experiment: z-score of subpopulation abundance vs DMSO median, subpopulation auxotrophic for HM; higher = larger share of this subpopulation than in DMSO controls; details: 10 µM; 24 h; SM minimal medium; subpopulation (auxotrophy): HM
Procedure, shortened: as §1

[10] = tested on: Saccharomyces cerevisiae BY4741 SeMeCo community; experiment: z-score of subpopulation abundance vs DMSO median, subpopulation auxotrophic for HU; higher = larger share of this subpopulation than in DMSO controls; details: 10 µM; 24 h; SM minimal medium; subpopulation (auxotrophy): HU
Procedure, shortened: as §1

[11] = tested on: Saccharomyces cerevisiae BY4741 SeMeCo community; experiment: z-score of subpopulation abundance vs DMSO median, subpopulation auxotrophic for HL; higher = larger share of this subpopulation than in DMSO controls; details: 10 µM; 24 h; SM minimal medium; subpopulation (auxotrophy): HL
Procedure, shortened: as §1

[12] = tested on: Saccharomyces cerevisiae BY4741 SeMeCo community; experiment: z-score of subpopulation abundance vs DMSO median, subpopulation auxotrophic for HLM; higher = larger share of this subpopulation than in DMSO controls; details: 10 µM; 24 h; SM minimal medium; subpopulation (auxotrophy): HLM
Procedure, shortened: as §1

[13] = tested on: Saccharomyces cerevisiae BY4741 SeMeCo community; experiment: z-score of subpopulation abundance vs DMSO median, subpopulation auxotrophic for HUM; higher = larger share of this subpopulation than in DMSO controls; details: 10 µM; 24 h; SM minimal medium; subpopulation (auxotrophy): HUM
Procedure, shortened: as §1

[14] = tested on: Saccharomyces cerevisiae BY4741 SeMeCo community; experiment: z-score of subpopulation abundance vs DMSO median, subpopulation auxotrophic for LUM; higher = larger share of this subpopulation than in DMSO controls; details: 10 µM; 24 h; SM minimal medium; subpopulation (auxotrophy): LUM
Procedure, shortened: as §1

[15] = tested on: Saccharomyces cerevisiae BY4741 SeMeCo community; experiment: z-score of subpopulation abundance vs DMSO median, subpopulation auxotrophic for HLUM; higher = larger share of this subpopulation than in DMSO controls; details: 10 µM; 24 h; SM minimal medium; subpopulation (auxotrophy): HLUM
Procedure, shortened: as §1

[16] = tested on: Saccharomyces cerevisiae BY4741 SeMeCo community; experiment: z-score of subpopulation abundance vs DMSO median, subpopulation auxotrophic for UM; higher = larger share of this subpopulation than in DMSO controls; details: 10 µM; 24 h; SM minimal medium; subpopulation (auxotrophy): UM
Procedure, shortened: as §1

Row | SMILES | mean cell size [1] | z-score of prototroph abundance [2] | z-score of subpopulation abundance [3] | z-score of subpopulation abundance [4] | z-score of subpopulation abundance [5] | z-score of subpopulation abundance [6] | z-score of subpopulation abundance [7] | z-score of subpopulation abundance [8] | z-score of subpopulation abundance [9] | z-score of subpopulation abundance [10] | z-score of subpopulation abundance [11] | z-score of subpopulation abundance [12] | z-score of subpopulation abundance [13] | z-score of subpopulation abundance [14] | z-score of subpopulation abundance [15] | z-score of subpopulation abundance [16]
1 | CN1[C@@H](CC(=O)c2ccccc2)CCC[C@H]1C[C@H](O)c1ccccc1 [Lobeline hydrochloride] | 12.5 ± 0.23 | 0.02 | 1.16 | -0.58 | 0.36 | -0.65 | -0.23 | -0.29 | 0.17 | -0.75 | -0.13 | -0.48 | 0.22 | -0.75 | 0.01 | 
2 | O=c1[nH]c(=O)n([C@H]2C[C@H](O)[C@@H](CO)O2)cc1I [Idoxuridine] | 12.4 ± 0.2 | 0.18 | -0.27 | 0.48 | 0.23 | -0.48 | -0.03 | 0.06 | -0.13 | -0.23 | -0.43 | -0.75 | -0.68 | -0.31 | -0.73 | -0.05
3 | Cc1cccc(N(C)C(=S)Oc2ccc3ccccc3c2)c1 [Tolnaftate] | 12.3 ± 0.27 | 0.3 | -0.22 | -0.24 | -0.32 | -1.13 | -0.35 | -0.04 | -0.59 | -0.22 | -0.75 | -0.75 | -0.16 | -0.11 | -1.09 | -0.08
4 | CN1CCN(C2=Nc3ccccc3Oc3ccc(Cl)cc32)CC1 [Loxapine Succinate] | 12.4 ± 0.17 | -0.71 | -0.12 | 1.71 | 0.78 | 0.08 | 1.85 | 0.87 | 0.14 | 0.53 | 1.02 | 0.21 | -0.1 | 1.15 | 0.78 | 0.97
5 | CCCCOc1cc(C(=O)OCCN(CC)CC)ccc1N [Oxybuprocaine HCl] | 12.6 ± 0.3 | -0.08 | 0.72 | 0.22 | -0.29 | -0.22 | -0.72 | 0.31 | 0.19 | 0.6 | 0.21 | 1.25 | 0.57 | 0.25 | 0.34 | -0.55
6 | NC(=O)N/N=C/c1ccc([N+](=O)[O-])o1 [Nitrofural] | 12.84 ± 0.1 | -0.16 | 1.2 | -0.82 | -0.14 |  | -0.35 | -1.3 | 0.63 | -0.42 | 0 | 3.28 | -0.73 | -0.73 | 0.17 | 0.54
7 | CC(C)n1c(/C=C/C(O)CC(O)CC(=O)O)c(-c2ccc(F)cc2)c2ccccc21 (centres undefined) [Fluvastatin Sodium] | 12.1 ± 0.16 | -11 | 6.6 | -1.3 | 0.84 |  | 1.08 | -0.26 | 17.4 | 7.53 | 7.24 | 21.3 | 12.8 | 4.75 | 14 | 8.31
